The campaign covered roughly 310,000 compounds. About 14,000 (4.5%) showed an effect of 50% or more. The effect is printed as a negative number. This excerpt belongs to a sample that is enriched for strong results.
These compounds were tested against human ether-à-go-go-related gene (hERG) potassium channel (human, UniProt Q12809) (assay: primary screen, population patch clamp on CHO cells stably expressing hERG; higher = less effect of the substance).
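Also: peak tail current of the secondary pulse compared with the same well before compound.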

Chain of human ether-à-go-go-related gene (hERG) potassium channel (Q12809 whole entry, looked up): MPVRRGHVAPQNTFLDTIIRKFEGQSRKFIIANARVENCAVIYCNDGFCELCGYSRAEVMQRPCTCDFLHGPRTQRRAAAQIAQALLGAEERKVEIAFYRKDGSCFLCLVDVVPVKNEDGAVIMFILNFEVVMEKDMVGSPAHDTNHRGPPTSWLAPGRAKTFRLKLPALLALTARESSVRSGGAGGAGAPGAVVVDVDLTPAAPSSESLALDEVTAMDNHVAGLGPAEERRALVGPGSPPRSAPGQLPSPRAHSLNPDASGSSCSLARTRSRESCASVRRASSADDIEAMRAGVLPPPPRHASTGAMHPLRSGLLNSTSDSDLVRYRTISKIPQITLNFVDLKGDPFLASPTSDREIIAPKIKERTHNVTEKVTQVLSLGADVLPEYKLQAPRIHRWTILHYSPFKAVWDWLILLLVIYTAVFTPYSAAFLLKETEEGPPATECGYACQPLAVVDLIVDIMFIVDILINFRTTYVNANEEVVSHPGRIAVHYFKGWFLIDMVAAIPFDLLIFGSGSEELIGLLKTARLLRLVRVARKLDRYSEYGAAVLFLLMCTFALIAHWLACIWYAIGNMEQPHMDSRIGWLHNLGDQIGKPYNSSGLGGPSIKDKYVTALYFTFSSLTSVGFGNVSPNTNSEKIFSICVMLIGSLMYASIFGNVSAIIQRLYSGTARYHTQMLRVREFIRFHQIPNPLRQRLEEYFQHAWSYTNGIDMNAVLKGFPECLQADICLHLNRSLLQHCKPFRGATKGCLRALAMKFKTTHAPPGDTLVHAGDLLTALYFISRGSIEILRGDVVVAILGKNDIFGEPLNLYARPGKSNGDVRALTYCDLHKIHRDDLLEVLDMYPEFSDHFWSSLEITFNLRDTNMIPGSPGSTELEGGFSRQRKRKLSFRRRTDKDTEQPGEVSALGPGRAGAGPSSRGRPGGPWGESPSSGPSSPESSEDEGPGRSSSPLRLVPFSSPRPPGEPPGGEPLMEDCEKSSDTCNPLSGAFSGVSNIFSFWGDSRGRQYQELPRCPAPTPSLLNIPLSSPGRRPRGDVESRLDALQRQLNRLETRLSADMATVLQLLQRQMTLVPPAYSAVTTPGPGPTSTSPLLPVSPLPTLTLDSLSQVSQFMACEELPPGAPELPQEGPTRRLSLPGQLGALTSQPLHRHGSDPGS

| Compound | hERG current change (%, negative = inhibition) at 10uM [%] |
| --- | --- |
| CC/C(CC(c1ccccc1)c1c(O)c2ccccc2oc1=O)=N\NC(N)=S (centres unmarked) | 2.2 |
| CCc1ccc(CN2CCCC(CNC(=O)c3cc(OC)cc(OC)c3)C2)cc1 (centres unmarked) | -69.9 |
| CCCCOc1c(Br)cc(CNCCCN2CCOCC2)cc1OC.Cl | -35 |
| Clc1ccc(Nc2ccc(-n3ccnc3)nn2)cc1Cl | -9.9 |
| Cc1ccc(C(=O)Nc2nnc(S(=O)(=O)N3CCN(c4ccc(F)cc4)CC3)s2)cc1 | 2.59 |
| COc1ccccc1C(=O)C1CCCN(C(=O)c2ccccn2)C1 (centres unmarked) | 12.4 |
| COc1ccccc1CNCCc1ccc(F)cc1.O=C(O)C(=O)O | -33.8 |
| Fc1ccccc1N1CC(c2ccccc2)C(c2cccs2)=N1 (centres unmarked) | 9.56 |
| CS(=O)(=O)c1ccc(N2CCN(S(=O)(=O)c3cccs3)CC2)c([N+](=O)[O-])c1 | -67.1 |
| CN(C)c1nnnn1-c1ccc(OC(F)(F)F)cc1 | -9.73 |
| CCN(Cc1ccc(OC)c(F)c1)C(=O)c1oc2ccccc2c1COC | -54.6 |
| COC(=O)c1ccccc1OCCCOc1ccc(C=O)cc1OC | -4.02 |
| CCN(Cc1ccccc1)C(=O)CN1C(=O)COc2ccc(S(=O)(=O)N3CCCCCC3)cc21 | -8.9 |
| CC(C)C[C@@H](CO)N1CCN(CCc2ccccc2)CCC1=O | -23 |
| COc1ccc(CN(C)C(=O)C2CCN(C(=O)Nc3ccccc3)CC2)cc1OC | -1.53 |
| CCOC(=O)c1ccc(NC(=O)C2CCN(S(=O)(=O)c3c(C)nn(C)c3C)CC2)cc1 | -28.3 |
| Cc1ccc(S(=O)(=O)N2CCOCC2)cc1NC(=O)COC(=O)CCC(=O)c1cccs1 | -13.8 |
| Cc1ccc(/C=C/C(=O)N2CCCN(C(=O)/C=C/c3ccc(C)cc3)CC2)cc1 | -74.8 |
| COCCN(C(=O)c1ccc(NC2CC2)c([N+](=O)[O-])c1)c1c(N)n(CC(C)C)c(=O)[nH]c1=O | -5.42 |
| COCCn1c(-c2ccc(OC)cc2)cnc1SCC(=O)Nc1cccc2ccccc12 | -21.8 |
| Br.COc1cccc(C(=O)CSc2nccn2C)c1 | 24.2 |
| Clc1ccccc1CN1CCN(c2cccc3[nH]ccc23)CC1 | 3.09 |
| O=c1oc2c(-c3cccc(F)c3)cc(O)cc2s1 | 8.45 |

| Compound | hERG current change (%, negative = inhibition) at 10uM [%] |
| --- | --- |
| Cc1nn(C)c(Oc2ccccc2)c1CCNC(=O)CCl | 35.6 |
| CCOC(=O)CC(NC(=O)c1cc2cccc(OC)c2oc1=O)c1cccc([N+](=O)[O-])c1 (centres unmarked) | -23 |
| CC1CN(c2ccc(Cl)cc2[N+](=O)[O-])CCN1S(C)(=O)=O (centres unmarked) | -41.2 |
| Cc1cccc(/C=N/NC(=O)Cc2ccc(Cl)cc2)c1O | 18.6 |
| CC(=O)Nc1cc(C(=O)NCc2ccco2)ccc1Sc1ccc(F)cc1 | -40.8 |
| CSc1ccccc1OCc1cc(C(=O)NCC(C)(C)N2CCOCC2)no1 | -93 |
| COc1cccc(O)c1CN1CCCC(C(=O)c2sccc2C)C1 (centres unmarked) | -45.9 |
| O=c1cc(CN2CCc3ccccc32)c2ccc(O)cc2o1 | -0.218 |
| COc1ccc(C(=O)Nc2ccccc2C(=O)N2CCOCC2)cc1Br | -17.3 |
| COc1ccccc1OCC(=O)NCCSCc1ccccc1Cl | -22.6 |
| O=[N+]([O-])c1cccnc1N1CCCCC1 | 5.7 |
| COC(=O)c1ccccc1C(=O)N1CCCC(CCC(=O)NCc2ccc(F)c(F)c2)C1 (centres unmarked) | -10.1 |
| CCn1c(COc2ccccc2)nnc1SCc1ccc(C#N)cc1 | -54.1 |
| COc1ccc(C2=NS(=O)(=O)N(C)C(C(=O)N3CCOCC3)=C2)cc1OC | -2.16 |
| CCOC(=O)C1(C)C=C(Nc2ccccc2)C(=O)N1c1ccccc1 (centres unmarked) | 25.7 |
| CCc1ccc(C(=O)N2CCN(c3ccc(NC(=O)c4cccnc4)cc3)CC2)cc1 | -71.3 |
| COc1ccc(-c2nc3ccc(C)cn3c2NCc2ccc3c(c2)OCO3)cc1 | -34.1 |
| COc1cccc(-n2cc3c(=O)n(C)c(=O)n(C)c3c2)c1 | -3.89 |
| CCOc1ccccc1CNC(=O)CCC(=O)N1Cc2ccccc2Oc2ncccc21 | -3.62 |
| COC(=O)c1ccc(C2/C(=C(\O)c3ccc4c(c3)OCCO4)C(=O)C(=O)N2CCCN(C)C)cc1 (centres unmarked) | -55.9 |
| COc1ccc(-c2nc(CS(=O)CC(=O)NCCN3CCCCC3C)c(C)o2)cc1OC (centres unmarked) | 16.8 |
| COc1ccc(S(=O)(=O)N(C)CC(=O)N2CCC(C)CC2)cc1Cl | -0.646 |
| Cc1ccccc1OCC(O)CN1C(=O)c2ccccc2C1=O (centres unmarked) | 4.28 |

| Compound | hERG current change (%, negative = inhibition) at 10uM [%] |
| --- | --- |
| O=C(O)c1ccc(C2SCC(=O)N2Cc2ccccc2)cc1 (centres unmarked) | -0.7 |
| CCc1c(C)nc2ncnn2c1N1CCC(C(=O)NCc2cccs2)CC1 | -44.4 |
| O=C(Cc1ccccc1)NCc1nc2ccccc2[nH]1 | -6.31 |
| CCSc1nnc(NC(=O)CCNS(=O)(=O)c2cc(Br)cnc2N)s1 | 0.00778 |
| CSc1ccc(C(=O)C2CCCN(Cc3cc4ccccc4[nH]3)C2)cc1 (centres unmarked) | -48.8 |
| CSc1cccc(NC(=O)OC2CCCCCCCCCCC2)c1 | 7.83 |
| COc1cccc(-n2c(CN3CCN(c4ccccn4)CC3)nc3ccc([N+](=O)[O-])cc3c2=O)c1 | -40 |
| C/C(=N\NC(=O)CSc1nc(C)cc(C)n1)c1ccc2c(c1)OCCO2 | 18.3 |
| COCCNC(=O)c1nn2cccnc2c1Cl | -11.3 |
| O=C(CSc1ccccc1)N1CCCC(N2CCN(c3ccc(F)cc3)CC2)C1 (centres unmarked) | -75.3 |
| CSCCCN1CCCC(CO)(Cc2ccc(F)cc2)C1 (centres unmarked) | -30.1 |
| Cc1ccc(C(=O)N/C(=C/c2cccc([N+](=O)[O-])c2)C(=O)NCC2CCCO2)cc1 (centres unmarked) | -68.4 |
| CC(C)CC(NS(=O)(=O)OCC(Cl)(Cl)Cl)c1ccccc1 (centres unmarked) | 1.57 |
| O=C(c1cccc(-n2cccc2)c1)N1CCN(S(=O)(=O)c2ccccc2)CC1 | -32 |
| Cc1cc(C)c[n+](CC(=O)c2ccc(C)c([N+](=O)[O-])c2)c1.[Br-] | -13.2 |
| CN(C)C(CNC(=O)CCc1nc2cc(Cl)ccc2n(Cc2ccccc2)c1=O)c1ccccc1 (centres unmarked) | -81.1 |
| COc1ccc(Nc2nc(Nc3ccc(OC)cc3)nc(-n3[nH]c(=O)c(C)c3C)n2)cc1 | -10.1 |
| CCc1c(C)nc2ncnn2c1Nc1ccc(C)cc1 | -5.65 |
| CCOC(=O)CSc1nc2sc3c(c2c(=O)n1-c1ccc(OCC)cc1)CCN(C)C3 | -53.9 |
| COc1ccc(NC(=O)CC(c2ccc(F)cc2)c2ccc(OC(C)C)cc2)cc1 (centres unmarked) | 3.91 |
| COCCN(CC1CCCN(C2Cc3ccccc3C2)C1)C(=O)c1ccc(C(C)=O)cc1 (centres unmarked) | -78.6 |
| CCCCN(C)C(=O)c1nc2ccccn2c1CNCCCn1ncc2ccccc21 | -55 |
| Cc1ccc(-n2nc3c(=O)n(C(C)C(=O)NCc4ccco4)nc(C)c3c2C)cc1 (centres unmarked) | -41.3 |

| Compound | hERG current change (%, negative = inhibition) at 10uM [%] |
| --- | --- |
| COc1ccc2[nH]cc(C(=O)CN(C)C)c2c1 | 9.06 |
| O=C(NCCOc1ccccc1)C1CCC(=O)N(Cc2ccc(Cl)cc2)C1 (centres unmarked) | -31.2 |
| C=C(C)COc1ccc(-c2[nH]ncc2Oc2ccc(OC)cc2)c(O)c1 | -14.9 |
| Cc1ccc2nc(/C(C#N)=C/c3ccc(O)c(O)c3)[nH]c2c1 | 7.82 |
| Cl.O=C(CN1CCN(C2CCCCC2)CC1)Nc1ccccc1N1CCCCC1 | -66.2 |
| COc1ccc(/C=C/C(=O)NC(=S)N2CCN(c3ccccn3)CC2)cc1 | -6.85 |
| Nc1nc(CN2CCN(c3ccccn3)CC2)nc(Nc2ccc(F)cc2)n1 | -67.4 |
| COc1ccccc1N(CC(=O)NC(C)(C)C)C(=O)CCC(=O)Nc1nccs1 | -36.5 |
| COC(=O)C1=C(c2ccc(OC(F)(F)F)cc2)C[C@@H]2CC[C@H]1N2C(=O)N1CCCCC1 | -56.3 |
| OCC1(Cc2ccccc2)CCN(CCCC2CCCC2)CC1 | -76.8 |
| CCN(C(=O)[C@@H]1CCCN1C(=O)c1cccs1)c1nc2cc(Cl)ccc2s1 | -36 |
| O=C(O)CCC(=O)Nc1ccccc1C(=O)Nc1ccccc1 | 15.6 |
| CCc1ncc(CN2CCCC(C(=O)Nc3cccc(-c4cccc(C)c4)c3)C2)cn1 (centres unmarked) | -48.8 |
| Cc1cc(O)c(-c2n[nH]c3c2C(c2cccc(O)c2)N(Cc2cccnc2)C3=O)cc1Cl (centres unmarked) | 11.4 |
| COC1CCN(C(=O)CC2C(=O)NCCN2CC2CCCCC2)CC1 (centres unmarked) | 13.3 |
| COC(=O)c1ccc(CNC(=O)c2ccc3c(c2)S(=O)(=O)N=C2CCCCCN23)cc1 | -10.5 |
| COC(=O)c1ccc(Nc2cc(C)nc3ccccc23)cc1.Cl | -37.3 |
| COC(=O)Cn1ncn2c(cc3oc(C)cc32)c1=O | 13.1 |
| CCOc1ccc(S(=O)(=O)N(C)c2ccc(OCC(=O)N3c4ccc(C)cc4C4CN(C)CCC43)cc2)cc1 (centres unmarked) | -38.5 |
| CC(C)c1ccc(S(=O)(=O)N2CCC(C(=O)N3CCC3)CC2)cc1 | -9.72 |
| CC(C)Nc1ccc(Nc2ccnc3cc4ccccc4cc23)cc1 | -72.7 |
| Cc1ccc(NC(=O)N2CCCc3ccccc32)cc1C | -29.2 |
| O=C(CSc1nc(-c2ccccc2)cs1)Nc1cccc([N+](=O)[O-])c1 | 6.45 |

Source: paper PMC4336329 (PLoS ONE, 2015)
